In PubChem BioAssay AID651650 (Sanford-Burnham Center for Chemical Genomics, 2012) one finds inhibition data, which are given here for 16 compounds.

The structures appear in SMILES notation.

For orientation: inhibition means the drop in the measured response relative to a control, in per cent.

In this assay the target is Neuropilin-1 (Homo sapiens) (UniProt O14786). Kind of assay: blockers of CendR peptide binding to NRP-1 – biochemical, FP and AlphaScreen panel, dose response (AID 651650). The conditions noted are these: NRP-1 b1b2 / RPARPAR peptide binding, FP or AlphaScreen; run 1, at 100 µM (top of the series).
Neuropilin-1 (Homo sapiens), sequence (O14786 whole entry, looked up): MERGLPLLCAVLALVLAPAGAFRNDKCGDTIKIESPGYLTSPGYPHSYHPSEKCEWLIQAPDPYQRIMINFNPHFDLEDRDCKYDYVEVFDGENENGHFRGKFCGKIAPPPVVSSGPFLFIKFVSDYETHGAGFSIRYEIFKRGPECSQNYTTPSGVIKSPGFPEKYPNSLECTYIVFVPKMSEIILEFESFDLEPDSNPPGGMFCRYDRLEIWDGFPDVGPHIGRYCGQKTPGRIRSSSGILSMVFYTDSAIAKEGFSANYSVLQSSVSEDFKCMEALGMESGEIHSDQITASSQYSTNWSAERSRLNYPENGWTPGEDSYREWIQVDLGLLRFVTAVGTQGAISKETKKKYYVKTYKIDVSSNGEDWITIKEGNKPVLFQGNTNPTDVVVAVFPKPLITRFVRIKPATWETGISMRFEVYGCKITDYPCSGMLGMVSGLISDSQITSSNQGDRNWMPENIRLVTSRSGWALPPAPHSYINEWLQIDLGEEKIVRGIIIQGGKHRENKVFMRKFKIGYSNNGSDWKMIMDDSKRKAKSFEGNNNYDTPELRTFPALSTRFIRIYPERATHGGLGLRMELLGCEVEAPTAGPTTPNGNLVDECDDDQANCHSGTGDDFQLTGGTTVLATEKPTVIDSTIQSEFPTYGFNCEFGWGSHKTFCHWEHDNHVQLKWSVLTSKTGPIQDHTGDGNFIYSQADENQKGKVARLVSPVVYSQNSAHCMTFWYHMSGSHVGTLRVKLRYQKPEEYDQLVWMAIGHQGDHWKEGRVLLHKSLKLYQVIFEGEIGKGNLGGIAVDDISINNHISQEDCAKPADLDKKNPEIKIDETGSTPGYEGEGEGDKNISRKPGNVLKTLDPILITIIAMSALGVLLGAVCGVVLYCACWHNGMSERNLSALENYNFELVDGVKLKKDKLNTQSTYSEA
With `O=C(NCCCN1CCCC(O)C1)c1cc(COc2ccc(F)cc2F)on1` (stereo unspecified), the inhibition was found to be 50.2%.

For `CCOc1ccc(-n2c(Cc3cc(=O)[nH]c(=O)[nH]3)nnc2SC(C)C)cc1`, the inhibition stood at 59.6%.

For the compound `O=C(O)c1ccc(C(=O)Nc2cccc3ccccc23)c(C(=O)O)c1`, the inhibition worked out at 76.6%.

Consider `COC(=O)C1N[C@@H]([C@@H](NC(=O)COc2ccccc2)C(=O)NCc2ccccc2)SC1(C)C` (stereo partly specified), for which the inhibition amounted to 18.2%.

For `COC(=O)c1c(NC(=O)CN(c2ccccc2)S(C)(=O)=O)sc2c1CCCC2`, the inhibition was found to be 84%.

For `COc1ccc(-c2[nH]ncc2CN(C)CCc2c(C)n[nH]c2C)c(F)c1`, the inhibition was -14.2%.

With `O=C(NCCN1CCN(C(=O)c2cccc(OC(F)F)c2)CC1)c1cccc(OC(F)F)c1`, the inhibition is 0.403%.

Turning to `Cc1ccc(NC(=O)c2ccc3c(c2)S(=O)(=O)c2ccccc2C3=O)cc1S(=O)(=O)N1CCOCC1`, the inhibition was determined as 26.3%.

Regarding `Cc1ccccc1OCC1Cc2c(nc(N)c(C#N)c2N)O1` (stereo unspecified), the inhibition was -18.4%.

`COc1ccc(CCN=C2SCC(=O)N2Cc2ccccc2)cc1OC`: the inhibition amounted to 28.8%.

Regarding `COc1ccc(/C=N/NC(=O)c2nn(-c3ccc(Cl)cc3)c(=O)c3c(N)scc23)cc1`, the inhibition is 17.8%.

Turning to `COCCNC(=O)c1cc(-c2ccccc2)nn1CC1CC(c2cccc([N+](=O)[O-])c2)=NO1` (stereo unspecified), the inhibition was 14.3%.

`CNC(=O)NC(=O)C(C)OC(=O)c1c(C)noc1C` (stereo unspecified): the inhibition was determined as 49.1%.

On to `COc1ccc(S(=O)(=O)N2CCCCC2)cc1NC(=O)c1c(F)cccc1Cl`, for which the inhibition was determined as 37.3%.

On to `COc1ccc(-c2csc(NC(CO)c3nc4ccccc4n3CCCO)n2)cc1` (stereo unspecified), for which the inhibition came out at 41.5%.

Regarding `CCCCC1CCC(C(=O)NC2CCS(=O)(=O)C2)CC1` (stereo unspecified), the inhibition was 16.6%.
